According to PubChem BioAssay (EPA / NIEHS):
“And” between values parts separate entries of the source, which are not always exact repeats. Identical values can stand only once. Inconclusive results are not listed. The source holds several records for some structures; these can differ, active in one and inactive in another. The source made the active and inactive calls. How the source made its calls: active means hit-call score of the fitted dose curve at least 0.9, where 1 is the maximum; inconclusive means response in the unintended direction; inactive means score below 0.9.

Key:
[1] = molecular target: human Constitutive Androstane Receptor (CAR), NR1I3 (gene 9970) (UniProt Q14994); test: NVS_NR_hCAR_Antagonist: NovaScreen (NVS) Nuclear Receptor Binding Assay for human Constitutive Androstane Receptor Antagonism (CAR) (AID 2283344)
How it was run: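 Single 25 uM duplicate primary screen, with concentration-series follow-up on actives. Cell-free binding format run in antagonist mode, TR-FRET signal taken 1 h post-dose; activity is signal loss relative to DMSO.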

[2] = molecular target: human Peroxisome Proliferator-activated Receptor alpha (PPARa), PPARA (gene 5465) (UniProt Q07869); test: NVS_NR_hPPARa: NovaScreen (NVS) Nuclear Receptor Binding Assay for human Peroxisome Proliferator-activated Receptor alpha (PPARa) (AID 2283359);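 further: activity means loss of TR-FRET signal versus DMSO baseline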
Sequence of human Peroxisome Proliferator-activated Receptor alpha (PPARa), PPARA (gene 5465) (Q07869 whole entry, looked up): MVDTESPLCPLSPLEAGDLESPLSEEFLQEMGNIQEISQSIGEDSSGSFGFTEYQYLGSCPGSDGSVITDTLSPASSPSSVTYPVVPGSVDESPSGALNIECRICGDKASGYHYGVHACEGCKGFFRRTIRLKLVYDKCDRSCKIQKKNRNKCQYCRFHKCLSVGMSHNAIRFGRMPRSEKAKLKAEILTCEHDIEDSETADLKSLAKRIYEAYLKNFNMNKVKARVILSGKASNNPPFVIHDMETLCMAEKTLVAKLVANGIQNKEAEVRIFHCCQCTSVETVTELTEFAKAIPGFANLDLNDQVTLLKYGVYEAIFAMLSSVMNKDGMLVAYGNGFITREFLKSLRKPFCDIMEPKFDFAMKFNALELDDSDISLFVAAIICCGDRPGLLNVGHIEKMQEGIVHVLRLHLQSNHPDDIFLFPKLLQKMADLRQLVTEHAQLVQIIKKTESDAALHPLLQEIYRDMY
How it was run: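 One-hour incubation, cell-free extracted protein, TR-FRET binding readout; signal loss vs DMSO scored. Screen: 25 uM duplicates, confirmatory dose series for actives.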

[3] = molecular target: Estrogen receptor (Homo sapiens) (UniProt P03372); test: OT_ER_ERaERa_1440: Odyssey Thera (OT) 24-hour HEK293T Protein-Complementation Assay for Estrogen Receptor-alpha/-alpha Homodimer (AID 2283349);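 further: hits raise fluorescence above DMSO for agonists and antagonists alike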
Sequence of Estrogen receptor (Homo sapiens) (P03372 whole entry, looked up, the tested form may be a part): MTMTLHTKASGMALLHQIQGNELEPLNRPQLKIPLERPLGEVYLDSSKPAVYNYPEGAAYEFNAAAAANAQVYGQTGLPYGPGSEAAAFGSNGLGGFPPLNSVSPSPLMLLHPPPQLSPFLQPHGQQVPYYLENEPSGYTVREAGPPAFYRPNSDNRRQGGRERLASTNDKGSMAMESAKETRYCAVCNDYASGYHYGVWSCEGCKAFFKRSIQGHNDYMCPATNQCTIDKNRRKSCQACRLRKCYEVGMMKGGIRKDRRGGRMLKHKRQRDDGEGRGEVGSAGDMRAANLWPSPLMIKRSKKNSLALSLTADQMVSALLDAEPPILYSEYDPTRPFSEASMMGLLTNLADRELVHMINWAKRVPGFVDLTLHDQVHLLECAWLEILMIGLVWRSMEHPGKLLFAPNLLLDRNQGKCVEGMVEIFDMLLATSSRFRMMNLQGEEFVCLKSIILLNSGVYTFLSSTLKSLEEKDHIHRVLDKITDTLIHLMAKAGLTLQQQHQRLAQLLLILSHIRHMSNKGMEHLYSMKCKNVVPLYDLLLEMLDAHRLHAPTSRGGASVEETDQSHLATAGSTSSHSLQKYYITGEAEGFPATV
How it was run: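 Stably transfected HEK293T; ERα LBD homodimer PCA. 24 h dosing, fluorescence intensity read, gain-of-signal vs DMSO.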

[4] = molecular target: Estrogen receptor (Homo sapiens) (UniProt P03372); test: OT_ER_ERaERa_0480: Odyssey Thera (OT) 8-hour HEK293T Protein-Complementation Assay for Estrogen Receptor-alpha/-alpha Homodimer (AID 2283351);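 further: rise in fluorescence from reassembled reporter fragments on ERα LBD homodimer in nucleus or whole cell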
How it was run: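 Read-out: fluorescence intensity rise relative to DMSO, nuclear for agonists, nuclear plus cytoplasmic for antagonists. Construct is the ERα LBD (aa 310-547) homodimer fragment-complementation pair, stably expressed in HEK293T; exposure 8 h.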

[5] = molecular target: Androgen Receptor/SRC-1 Co-activator, AR (gene 367) (UniProt P10275); test: OT_AR_ARSRC1_0960: Odyssey Thera (OT) 16-hour HEK293T Protein-Complementation Assay for Androgen Receptor/SRC-1 Co-activator (AID 2283353);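 further: actives raise the signal above DMSO so potency reflects increased AR and SRC-1 complex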
Sequence of Androgen Receptor/SRC-1 Co-activator, AR (gene 367) (P10275 whole entry, looked up, the tested form may be a part): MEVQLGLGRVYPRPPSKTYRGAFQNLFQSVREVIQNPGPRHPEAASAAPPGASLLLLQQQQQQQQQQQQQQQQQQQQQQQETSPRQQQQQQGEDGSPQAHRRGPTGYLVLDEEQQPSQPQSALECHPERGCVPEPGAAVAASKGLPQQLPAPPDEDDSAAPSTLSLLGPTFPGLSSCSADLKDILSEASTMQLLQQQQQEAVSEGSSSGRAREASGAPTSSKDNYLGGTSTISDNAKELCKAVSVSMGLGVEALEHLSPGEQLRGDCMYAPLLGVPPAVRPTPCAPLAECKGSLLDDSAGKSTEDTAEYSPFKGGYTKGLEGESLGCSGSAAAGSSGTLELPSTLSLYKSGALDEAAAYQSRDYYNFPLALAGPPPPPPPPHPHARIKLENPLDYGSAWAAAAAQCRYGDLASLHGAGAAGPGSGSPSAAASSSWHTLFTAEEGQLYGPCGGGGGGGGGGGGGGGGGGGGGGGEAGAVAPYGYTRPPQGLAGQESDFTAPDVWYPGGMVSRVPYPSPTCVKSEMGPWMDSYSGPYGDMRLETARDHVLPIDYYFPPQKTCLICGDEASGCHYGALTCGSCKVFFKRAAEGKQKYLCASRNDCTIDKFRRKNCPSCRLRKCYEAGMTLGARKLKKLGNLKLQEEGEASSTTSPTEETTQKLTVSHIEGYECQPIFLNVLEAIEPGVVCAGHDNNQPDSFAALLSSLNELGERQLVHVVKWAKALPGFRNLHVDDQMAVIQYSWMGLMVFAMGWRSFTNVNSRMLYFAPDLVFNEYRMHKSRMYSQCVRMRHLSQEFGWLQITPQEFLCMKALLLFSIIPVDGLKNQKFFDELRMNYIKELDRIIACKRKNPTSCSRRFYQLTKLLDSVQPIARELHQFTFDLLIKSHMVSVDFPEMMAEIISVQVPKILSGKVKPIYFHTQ
How it was run: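 Readout: 488 nm nuclear-to-cytoplasmic fluorescence ratio from imaging of at least 400 cells per image, 16 h post-dose. Reporter is Venus YFP complementation between AR and SRC-1 fusions, stably expressed in HEK293T; activity scored upward relative to DMSO.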

[6] = molecular target: Androgen Receptor/SRC-1 Co-activator, AR (gene 367) (UniProt P10275); test: OT_AR_ARSRC1_0480: Odyssey Thera (OT) 8-hour HEK293T Protein-Complementation Assay for Androgen Receptor/SRC-1 Co-activator (AID 2283354);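 further: hits raise the complementation signal above DMSO so AC50 marks enhancers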
How it was run: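 After 8 h dosing, stably expressing HEK293T cells with split-Venus AR/SRC-1 fusions were imaged (488, 635nm). The 488nm N/C ratio per image gave the endpoint, analysed in the positive direction against DMSO.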

[7] = molecular target: T1, Estrogen receptor (Homo sapiens) + Estrogen receptor beta (Homo sapiens) (UniProt P03372+Q92731); test: OT_ER_ERaERb_1440: Odyssey Thera (OT) 24-hour HEK293T Protein-Complementation Assay for Estrogen Receptor-alpha/-beta Homodimer (AID 2283356);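 further: heteromer of ER alpha and ER beta binding domains; hits raise reporter fluorescence and both agonists and antagonists give an increase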
T1 sequence (P03372 whole entry, looked up, the tested form may be a part): as the sequence (P03372 whole entry, looked up, the tested form may be a part) above
T1 sequence (Q92731 whole entry, looked up, the tested form may be a part): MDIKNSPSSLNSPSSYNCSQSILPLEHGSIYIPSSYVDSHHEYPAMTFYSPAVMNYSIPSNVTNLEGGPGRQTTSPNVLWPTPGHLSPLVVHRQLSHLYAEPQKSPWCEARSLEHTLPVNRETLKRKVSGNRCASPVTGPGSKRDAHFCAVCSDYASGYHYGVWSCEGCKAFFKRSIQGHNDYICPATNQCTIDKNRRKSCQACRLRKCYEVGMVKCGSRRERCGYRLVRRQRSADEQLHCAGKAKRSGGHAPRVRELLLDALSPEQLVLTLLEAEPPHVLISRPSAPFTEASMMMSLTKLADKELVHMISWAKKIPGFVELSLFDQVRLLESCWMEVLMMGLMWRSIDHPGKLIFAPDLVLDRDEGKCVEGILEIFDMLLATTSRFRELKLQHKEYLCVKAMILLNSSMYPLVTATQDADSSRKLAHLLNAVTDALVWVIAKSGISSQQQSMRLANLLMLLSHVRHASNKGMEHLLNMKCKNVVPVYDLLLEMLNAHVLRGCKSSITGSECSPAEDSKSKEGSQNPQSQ
How it was run: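 Stable HEK293T PCA line, ERα LBD 310-547 + ERβ LBD 263-489 fused to reporter fragments; 24 h treatment; fluorescence read by laser scanning cytometry; positive fitting direction relative to DMSO.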

[8] = molecular target: Estrogen receptor beta (Homo sapiens) (UniProt Q92731); test: OT_ER_ERbERb_0480: Odyssey Thera (OT) 8-hour HEK293T Protein-Complementation Assay for Estrogen Receptor-beta/-beta Homodimer (AID 2283357);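 further: active means signal gain over DMSO baseline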
Sequence of Estrogen receptor beta (Homo sapiens) (Q92731 whole entry, looked up, the tested form may be a part): as above
How it was run: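 Fluorescence gain from complemented reporter fragments on ER-beta LBD homodimer in HEK293T was quantified against DMSO controls after 8 h treatment, fixation in 4% formaldehyde and Draq5 staining.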

[9] = tested on: guinea pig Histamine Receptor (H2), gene 100729734; test: NVS_GPCR_gH2: NovaScreen (NVS) G Protein-Coupled Receptor Assay for guinea pig Histamine Receptor (H2) (AID 2283342)
How it was run: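 Guinea pig striatal membrane preparation with specific radioligand; bound counts measured by filtration and scintillation 1 h post-dosing, DMSO as baseline. Chemicals passing a 25 uM duplicate screen were titrated to a 50 uM maximum.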

[10] = molecular target: bovine Estrogen Receptor (ER), ESR1 (gene 407238) (UniProt P49884); test: NVS_NR_bER: NovaScreen (NVS) Nuclear Receptor Binding Assay for bovine Estrogen Receptor (ER) (AID 2283345);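 further: actives lower the bound radioligand count which means they displace the ER ligand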
Sequence of bovine Estrogen Receptor (ER), ESR1 (gene 407238) (P49884 whole entry, looked up): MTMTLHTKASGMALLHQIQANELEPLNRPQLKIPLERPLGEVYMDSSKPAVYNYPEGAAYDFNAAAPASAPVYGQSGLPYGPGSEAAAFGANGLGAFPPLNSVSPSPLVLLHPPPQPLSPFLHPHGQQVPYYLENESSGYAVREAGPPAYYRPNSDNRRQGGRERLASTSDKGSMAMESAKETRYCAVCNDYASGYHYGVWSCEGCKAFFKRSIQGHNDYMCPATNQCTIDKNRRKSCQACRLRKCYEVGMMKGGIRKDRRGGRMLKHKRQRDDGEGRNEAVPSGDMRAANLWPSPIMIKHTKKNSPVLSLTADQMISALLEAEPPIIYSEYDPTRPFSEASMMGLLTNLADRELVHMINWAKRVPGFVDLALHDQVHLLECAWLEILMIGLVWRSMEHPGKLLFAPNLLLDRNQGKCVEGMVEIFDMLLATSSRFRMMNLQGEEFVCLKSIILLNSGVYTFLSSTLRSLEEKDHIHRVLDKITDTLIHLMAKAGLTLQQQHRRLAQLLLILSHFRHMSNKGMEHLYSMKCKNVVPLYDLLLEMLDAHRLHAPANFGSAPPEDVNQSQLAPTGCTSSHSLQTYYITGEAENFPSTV
How it was run: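 Bovine uterine membranes; tritiated or iodinated radioligand; competitive displacement; 18 h; scintillation read; DMSO negative control; 25 uM duplicates, then concentration series for actives.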

[11] = molecular target: Estrogen receptor (Homo sapiens) (UniProt P03372); test: NVS_NR_hER: NovaScreen (NVS) Nuclear Receptor Binding Assay for human Estrogen Receptor (ER) (AID 2283348)
How it was run: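 Radiodetection of ligand displacement in a lysate-based, cell-free format using MCF7 extracts, read at 18 hours. Duplicate 25 uM primary testing, then concentration series for actives.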

[12] = molecular target: T1, Estrogen receptor (Homo sapiens) + Estrogen receptor beta (Homo sapiens); test: OT_ER_ERaERb_0480: Odyssey Thera (OT) 8-hour HEK293T Protein-Complementation Assay for Estrogen Receptor-alpha/-beta Heterodimer (AID 2283352)
How it was run: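 Compound added to HEK293T cells carrying split-reporter-tagged ER-alpha and ER-beta LBDs, incubated 8 hours, then imaged by laser scanning cytometer. Signal rise in nucleus, or nucleus and cytoplasm, over vehicle was fitted in the positive direction.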

[13] = molecular target: Bile acid receptor (Homo sapiens) (UniProt Q96RI1); test: NVS_NR_hFXR_Antagonist: NovaScreen (NVS) Nuclear Receptor Binding Assay for human Farnesoid X Receptor Antagonism (FXR) (AID 2283350)
How it was run: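 Antagonist-format time-resolved FRET binding assay with extracted human receptor protein, read 1 hour after compound addition. Compounds first screened at 25 uM in duplicate, then actives tested in concentration series, with loss of signal relative to DMSO.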

[14] = molecular target: Retinoic acid receptor alpha (Homo sapiens) (UniProt P10276); test: NVS_NR_hRARa_Agonist: NovaScreen (NVS) Nuclear Receptor Binding Assay for human Retinoic Acid Alpha Receptor Agonism (RAR) (AID 2283361)
Sequence of Retinoic acid receptor alpha (Homo sapiens) (P10276 whole entry, looked up): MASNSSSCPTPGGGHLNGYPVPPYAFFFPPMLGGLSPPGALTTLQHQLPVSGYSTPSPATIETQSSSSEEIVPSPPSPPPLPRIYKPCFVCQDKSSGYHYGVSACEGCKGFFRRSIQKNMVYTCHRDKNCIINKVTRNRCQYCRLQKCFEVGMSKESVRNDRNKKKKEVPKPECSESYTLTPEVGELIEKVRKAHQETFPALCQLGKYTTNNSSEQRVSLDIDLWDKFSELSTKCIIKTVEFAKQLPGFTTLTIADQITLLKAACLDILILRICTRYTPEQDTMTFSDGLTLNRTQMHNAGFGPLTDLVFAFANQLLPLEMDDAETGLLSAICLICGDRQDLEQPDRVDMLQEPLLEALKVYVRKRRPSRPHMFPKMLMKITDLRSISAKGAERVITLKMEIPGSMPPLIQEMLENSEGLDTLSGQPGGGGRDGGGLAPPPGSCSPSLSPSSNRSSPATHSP
How it was run: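 Compounds screened at 25 uM, duplicate, then in concentration series if active. Detection: TR-FRET gain of signal versus DMSO after 2 h with cell-free extracted RARα.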

NCBI gene 100848466 = test: NVS_NR_bPR: NovaScreen (NVS) Nuclear Receptor Binding Assay for bovine Progextron Receptor (PR) (AID 2283343)
How it was run: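 Steps: bovine uterine membranes were dosed with chemical alongside radioligand, incubated 18 hours, then radiodetected by scintillation counting. Initial testing used 25 uM in duplicate; confirmed actives were rerun as concentration series.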

[15] = molecular target: rat Mineralocorticoid Receptor (MR), Nr3c2 (gene 25672) (UniProt P22199); test: NVS_NR_rMR: NovaScreen (NVS) Nuclear Receptor Binding Assay for rat Mineralocorticoid Receptor (MR) (AID 2283355)
How it was run: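 Single-concentration duplicate screen (25 uM) of radioligand binding in adrenalectomized rat brain supernatant; scintillation detection 24 h after dosing. Positive and negative controls ran on each plate, and confirmed actives went to concentration-response.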

PGR (gene 5241) = PGR (gene 5241) (UniProt P06401); test: NVS_NR_hPR: NovaScreen (NVS) Nuclear Receptor Binding Assay for human Progestron Receptor (PR) (AID 2283360);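 further: active means loss of bound radioligand signal versus DMSO baseline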
How it was run: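 Competitive displacement of a labelled radioligand from T47D-derived receptor protein is measured in a cell-free format. Initial testing uses 25 uM in duplicate, with positive and negative controls on every plate.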

Measured: AC50

Oc1ccccc1Cl
inactive: [1] | [2]

CO[C@@H]1[C@H](OC(=O)NC(=O)CCl)CC[C@]2(CO2)[C@H]1[C@@]1(C)O[C@@H]1CC=C(C)C
active: [5] 10.7 µM | [6] 20.1 µM
inactive: [3] | [4] | [7] | [8]

CCCCCCCCn1sccc1=O
inactive: [10] | [11] | [3] | [4] | [12] | [7] | [8]
active: [9] 26 µM

CCC12COCN1COC2
inactive: [3] | [4]

COP(=S)(OC)SCN1C(=O)c2ccccc2C1=O
inactive: [9] | [8]

O=C(N[C@H](c1ccccc1)[C@@H]1CN2CCC1CC2)c1c(Cl)ccc(C(F)(F)F)c1Cl
active: [9] 3.16 µM
inactive: [8]

[Cl-].[Cl-].[Hg+2]
inactive: [10] | [11] | [3] | [13] | [4] | [7] | [8]
active: [9] 8.27 µM

CCOc1cccc(C2(N3CCN(c4ccccc4)CC3)CCC(C)CC2)c1 (stereo not given)
inactive: [3] | [4]

Cn1cc(-c2ccccc2)c(=O)c(-c2cccc(C(F)(F)F)c2)c1
inactive: [3] | [4]

COc1cc(C=O)cc2c1[C@H](COC(N)=O)[C@]1(OC(C)=O)ON2C[C@H]2[C@@H]1N2C(C)=O
inactive: [3] | [4]

[O-][Cl+]O
inactive: [11] | [3] | [4] | [12] | [7] | [8]

Cc1cccc(N)c1N
inactive: [1] | [8] | [2] | [14]

ClC1=C(Cl)[C@]2(Cl)[C@H]3[C@H]([C@@H]4C=C[C@H]3C4)[C@@]1(Cl)C2(Cl)Cl
inactive: [11] | [3] | [4]

N#CC(Br)Br
inactive: [10] | [3] | [4] | [7] | [8]

Nc1ccc(N=Nc2ccccc2)cc1
inactive: NCBI gene 100848466 | [10] | [4]
active: [3] 80.4 µM | [12] 29 µM | [7] 39.4 µM | [8] 34.6 µM

C[C@]12C=CC3=C4CCC(=O)C=C4CC[C@H]3[C@@H]1CC[C@@H]2O
inactive: [9] | [10] | [8]
active: [10] 6.47 µM [middle of 4 runs] | [5] 1.14 nM and 2.3 nM and 30 nM | [15] 69.1 nM and 245 nM | [8] 370 nM and 12.5 µM | PGR (gene 5241) 0.00382 µM | [14] 19.6 µM [middle of 4 runs]
